# Only a selection was taken, and hits are over-represented in it overall.
# Shiga inhibitor: Shiga toxin inhibition. Vero cells, Shiga toxin protein synthesis inhibition reporter. 290,000 compounds, 9.2% hits. AID 2315. inhibition, % at 38.7 µM; in the data active = inhibition mostly above about 28%, no sharp cut-off; inactive = mostly below about 43%; also: 0% is about no effect
# Sm TGR inh: S. mansoni TGR enzyme inhibition. 360,000 compounds, 3% hits. purified TGR, DTNB reduction, TNB absorbance 405 nm. Potency, µM (top dose mostly 114 µM), for inactives: at the top dose activity change, negative = inhibition, hits mostly inhibitors. AID 485364; also: potency is read from the fitted curve at half-maximal effect; % is scaled to controls: 0 for no effect and ±100 for the full control effect; nearly all actives have a fitted effect of over 60% in size
#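 Kinetic colorimetric format: TGR-catalysed, NADPH-driven DTNB reduction monitored via TNB absorbance. Enzyme dispensed at 20 nM; compound exposure 15 min at room temperature before reaction start.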
# Giardia FBPA inh: blocks Giardia fructose-bisphosphate aldolase activity; purified Giardia FBPA; 290,000 compounds, 0.71% hits; A8B2U2; Potency, µM (highest dose often 59.6 µM), without a hit: at the top dose activity, negative = inhibition, most hits filed as inhibitors; also: potency is read from the fitted curve at half-maximal effect; % is scaled to controls: 0 for no effect and ±100 for the full control effect; nearly all actives have a fitted effect of over 55% in size
# Target sequence (A8B2U2 whole entry, looked up): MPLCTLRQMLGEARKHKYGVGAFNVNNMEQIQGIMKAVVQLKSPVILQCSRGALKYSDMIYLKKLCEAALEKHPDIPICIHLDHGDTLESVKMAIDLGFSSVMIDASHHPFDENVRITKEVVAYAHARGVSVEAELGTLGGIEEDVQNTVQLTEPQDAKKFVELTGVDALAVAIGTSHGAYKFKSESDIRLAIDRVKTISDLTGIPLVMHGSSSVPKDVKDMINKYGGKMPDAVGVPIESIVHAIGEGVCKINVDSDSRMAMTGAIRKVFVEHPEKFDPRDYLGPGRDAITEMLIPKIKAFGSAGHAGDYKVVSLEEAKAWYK
#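 Giardia FBPA (40 nM reagent) was preincubated 10 min at RT with compound (up to 57.5 uM final), then substrate plus GAPDH/TPI/NAD/arsenate coupling system with diaphorase/resazurin was added; resorufin fluorescence (525/598 nm) was read after 20 min.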
# LmPK inhibitor: LmPK (Leishmania mexicana) enzyme inhibition; Q27686; purified LmPK, Kinase-Glo ATP luminescence, 1 h; Potency, µM (top dose mostly 57.5 µM), inactives show top-dose activity change, negative = inhibition, usual class: inhibitors; 290,000 compounds, 0.37% hits; AID 1721; also: potency is read from the fitted curve at half-maximal effect; % is scaled to controls: 0 for no effect and ±100 for the full control effect
#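 Pyruvate kinase activity monitored as ATP production (luciferase luminescence). Conditions: 0.1 nM enzyme, 0.5 mM PEP, 0.1 mM ADP, 1 h, RT; normalized against uninhibited and no-enzyme wells.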
# Cycloheximide cs: affects cycloheximide protein synthesis inhibition readout, counter-screen; cell reporter, cycloheximide protein synthesis inhibition counterscreen; max response, %; 300,000 compounds, 12% hits; AID 2314; in the data active = max response mostly above about 13%, no sharp cut-off; inactive = mostly below about 14%; also: read at 38.3 µM for the half of the compounds with a filed dose; 0% is about no effect
# Tb PYK inh: T. brucei pyruvate kinase inhibition; TbPYK enzyme, Kinase-Glo Plus ATP luminescence, 45 min; AID 624173; Q57TT1; Potency, µM (series often up to 76.8 µM), for the others: top-dose activity, negative = inhibition, usual class: inhibitors; 410,000 compounds, 0.12% hits; also: potency is read from the fitted curve at half-maximal effect; % is scaled to controls: 0 for no effect and ±100 for the full control effect; nearly all actives have a fitted effect of over 50% in size
#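 Assay buffer: 50 mM TEA pH 7.2, 100 mM KCl, 10 mM MgCl2, 0.05% BSA, 0.01% Tween-20. Pyruvate kinase from T. brucei plus substrate met compound, then ADP (130 uM final). Luminescence was read post 45 min RT.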
# * hit, by the source's call; ? = inconclusive; . = not tested or not shown; [ ] = another dose, or the depositor's remark. Unless noted, calls follow the shape of the dose curve; as a rule, active = well fitted curve in the direction sought with a large enough effect; inconclusive = small, poorly fitted or top-dose-only effect, or another doubt; inactive = no such curve, though single readings can be large; an effect the other way counts as inactive or inconclusive.
SMILES,Shiga inhibitor,Sm TGR inh,Giardia FBPA inh,LmPK inhibitor,Cycloheximide cs,Tb PYK inh
Cc1ccc2cc(C)c(N3CCN(c4ccccn4)CC3)nc2c1,51*,0%,0%,-4%,28,2%
CC1(C)Oc2c(ccc(O)c2CN2CCOCC2)C2=C1CCCC2,.,.,.,.,.,-6%
C/C(=N\NC(=O)Cc1c(Cl)cccc1Cl)c1cccnc1,4,0%,-10%,3%,-1,0%
Cn1c(SCC(N)=O)nnc1-c1cnccn1,2,.,-4%,1%,4,-2%
COC(=O)c1ccc(NC(=O)CC2Nc3cc(C)c(C)cc3NC2=O)cc1 (stereo not given),.,1%,.,.,.,5%
Cc1ccc(C(c2sc3nc(-c4ccco4)nn3c2O)N2CCC3(CC2)OCCO3)cc1 (stereo not given),.,10%,.,.,.,-7%
O=[N+]([O-])c1cc(S(=O)(=O)C(F)(F)F)ccc1Sc1nc2ccccc2[nH]1,-22,28µM*,-11%,5%,-1,2%
Cc1ccc(S(=O)(=O)c2nnn3c2nc(N2CCN(c4ccccc4F)CC2)c2ccccc23)cc1C,.,1%,.,.,.,5%[15.4 µM]
COc1ccc(CCC(=O)N2CCN(C(=O)c3ccccc3)CC2)cc1,-5,?,6%,-4%,-2,1%
COc1ccc(OCC(=O)OCc2cc(=O)n3nc(C4CCCCC4)sc3n2)cc1,.,-1%,.,.,.,-2%
Cc1ccc(CNS(=O)(=O)c2cc3c(cc2Cl)NC(=O)CO3)o1,.,32µM*,.,.,.,5%[15.4 µM]
Cc1cc(O)c(NC(=O)c2ccco2)cc1C,99*,0%,-12%,-29%,57*,1%
O=C(O)c1ccc(N/N=C/c2ccc(-c3ccc(Br)cc3)o2)cc1,39*,-2%,-3%,-3%,27*,-5%
CC(C)CC(=O)Nc1ccc2nc(SCC(=O)N3CCc4ccccc43)sc2c1,.,0%,.,.,.,0%
O=C(OCC(=O)N1CCCCC1)c1ccccc1SCC(=O)N1CCCCC1,31,-31%,8%,-3%,20*,-1%
COc1cc(OC)c2c(OC)cccc2n1,-7,-2%,0%,3%,-2,-4%
Cc1ccc(/C=C/C(=O)N2CCN(S(=O)(=O)c3ccc(C)c(C)c3)CC2)o1,-3,13µM*,-12%,7%,-2,14µM*
CCCC(C)c1nnc(NC(=O)C(=O)OCC)s1 (stereo not given),46,2%,?,0%,8,-21%
CCc1nnc(NC(=O)C2Cc3ccccc3CN2S(=O)(=O)c2cccs2)s1 (stereo not given),49*,-31%,-8%,8%,43*,-19%
N/C(=N\OC(=O)c1ccc(F)cc1)c1ccc(Br)cc1,70*,2%,1%,-2%,33*,-3%
Cc1ccc(C(=O)Nc2ccc3nc(C)sc3c2)s1,112*,-18%,-1%,2%,43*,-7%
CN1C2CCC1/C(=C\c1ccccc1F)C(=O)/C2=C/c1ccccc1F,-6,20µM*,4%,-4%,-5,-21%
CCNCCNC(=O)c1c(O)c2c([nH]c1=O)CCCC2,-14,?,11%,-5%,1,5%
COc1cccc(NC(=O)c2ccccc2-c2nc(-c3ccc(F)cc3)no2)c1,22,-3%,-4%,0%,8,3%
CC(C)c1cc(C(=O)N/N=C/c2c[nH]c3ccccc23)n[nH]1,53*,-3%,4%,-2%,17*,0%
SMILES,Shiga inhibitor,Sm TGR inh,Giardia FBPA inh,LmPK inhibitor,Cycloheximide cs,Tb PYK inh
CC(=O)c1cccc(NS(=O)(=O)c2cc(-c3onc(C)c3C)ccc2C)c1,.,6%,.,.,.,-1%
Cc1ccc(NC(=O)c2ccc(-n3cncn3)c([N+](=O)[O-])c2)cc1,-4,-3%,-9%,2%,9,.
Cc1ccc(C(=O)/C=C/Nc2ccc([N+](=O)[O-])cc2Br)cc1,77*,-3%,9%,5%,67*,-11%
Cc1nc2cc(NC(=O)N3CCN(c4ccccn4)CC3)ccc2o1,14,5%,5%,0%,13,-2%
CC(=O)c1ccc2noc(-c3ccc(Cl)cc3)c2c1,15,28µM*,2%,8%,-3,-2%
CCCCOC(=O)c1ccc(NC(=O)CSc2nc3c(c(=O)[nH]2)CCC3)cc1,.,8%,.,.,.,5%

# Assay outcomes from PubChem BioAssay.
